Screens from PubChem.
Most compounds without a hit are left out; they make up all but 3.9% or so of the library.
Bead autofluor: flagged as autofluorescent in microsphere protease counterscreen | compound autofluorescence counterscreen, microsphere flow cytometry; hits give high values | fluorescence intensity (test concentration not listed) | actives 3.1% (n = 360,000); in the data active = fluorescence intensity above about 16000; inconclusive = no clear call, values can overlap the other calls
Anthrax LF prot: anthrax lethal factor protease inhibition; P15917; multiplex microsphere protease cleavage assay, LF; inhibition, % at 10 µM; actives 0.12% (n = 360,000); note: plate controls were buffer without enzyme for full effect and enzyme alone for no effect
Target sequence (P15917 whole entry, looked up): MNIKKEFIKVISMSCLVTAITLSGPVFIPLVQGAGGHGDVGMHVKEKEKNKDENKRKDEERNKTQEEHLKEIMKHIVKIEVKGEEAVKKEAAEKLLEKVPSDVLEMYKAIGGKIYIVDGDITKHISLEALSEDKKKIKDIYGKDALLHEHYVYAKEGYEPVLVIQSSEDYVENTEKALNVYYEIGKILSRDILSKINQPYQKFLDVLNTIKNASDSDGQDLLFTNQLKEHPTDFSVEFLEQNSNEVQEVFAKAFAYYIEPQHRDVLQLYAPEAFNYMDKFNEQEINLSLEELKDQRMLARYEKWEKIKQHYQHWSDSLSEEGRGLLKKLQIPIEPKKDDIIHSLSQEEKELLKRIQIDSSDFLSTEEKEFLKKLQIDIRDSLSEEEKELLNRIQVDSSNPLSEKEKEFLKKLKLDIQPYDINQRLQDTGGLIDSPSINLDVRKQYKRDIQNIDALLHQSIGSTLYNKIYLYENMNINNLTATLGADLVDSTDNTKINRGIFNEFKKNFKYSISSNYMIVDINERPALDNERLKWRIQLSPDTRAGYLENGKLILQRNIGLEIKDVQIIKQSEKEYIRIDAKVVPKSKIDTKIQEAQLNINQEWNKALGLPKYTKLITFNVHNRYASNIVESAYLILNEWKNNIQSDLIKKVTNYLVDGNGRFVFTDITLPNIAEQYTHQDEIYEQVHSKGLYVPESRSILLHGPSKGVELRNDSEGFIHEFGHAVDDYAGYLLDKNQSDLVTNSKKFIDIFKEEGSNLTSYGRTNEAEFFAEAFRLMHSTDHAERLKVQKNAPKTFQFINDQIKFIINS
MazEF act: increases E. coli MazEF RNase cleavage of RNA; FAM/BHQ RNA-DNA oligo cleavage fluorescence, 5 h; AID 504720; actives 0.32% (n = 350,000); activation, % at 20 µM; in the data active = activation above about 50%
BH1578 lux ind: inducers of Vibrio cholerae quorum light production without autoinducers. V. cholerae BH1578 lux reporter, luminescence, 6 h. activation, % at 18.7 µM. actives 0.16% (n = 350,000). AID 588436; in the data active = activation mostly above about 9.7%, no sharp cut-off; inconclusive = no clear call, values can overlap the other calls; inactive = mostly below about 3.7%
BoNT-F LC inh: blocks Botulinum neurotoxin F light chain protease. actives 0.22% (n = 360,000). inhibition, % at 10 µM. Multiplex microsphere protease cleavage assay, flow cytometry; in the data active = inhibition above about 35%, passing the limit was not always enough; inconclusive = no clear call, values can overlap the other calls; note: plate controls were buffer without enzyme for full effect and enzyme alone for no effect
BoNT-A LC inh2: inhibitors of Botulinum neurotoxin A light chain protease; multiplex microsphere protease substrate cleavage, flow cytometry; inhibition, % at 10 µM; actives 0.17% (n = 360,000); note: plate controls were buffer without enzyme for full effect and enzyme alone for no effect
Starred values were filed as active, the others as inactive; i = inactive; u = inconclusive; x = no result shown. Cut-off read from the data, not from the text of the source, unless noted: active = inhibition above about 30%; inconclusive = no clear call, values can overlap the other calls; inactive = below that.

SMILES | Bead autofluor | Anthrax LF prot | MazEF act | BH1578 lux ind | BoNT-F LC inh | BoNT-A LC inh2
CS(=O)(=O)N1CCN(C(=O)Cc2cccs2)CC1 | 16441* | -1 | 6 | -1 | -2 | u
COC(=O)c1ccc(NC(=O)c2ccccc2SC)cc1 | 16827* | -2 | 8 | i | -2 | -3
CC(C)C(NC(=O)c1c(F)cccc1F)C(=O)NC1CC(C)(C)NC(C)(C)C1 (centres undefined) | 5304 | -3 | 7 | 0 | 3 | -1
Cc1c([N+](=O)[O-])cc(C(=O)Oc2ccc(Br)cc2C(=S)N2CCCCC2)cc1[N+](=O)[O-] | 22033* | -3 | 1 | 0 | 1 | u
COc1cccc(N2CCN(Cc3ccc(Cl)cc3)CC2)c1 | 10809 | -8 | -11 | 0 | -14 | 0
COc1nc(NC(C)(C)C)nc(Oc2ccc(=O)n(-c3ccccc3)n2)n1 | 21751* | 0 | 6 | i | -1 | 0
CCOC(=O)c1ccc(COC(=O)CNC(=O)CNC(=O)Cc2ccccc2)cc1 | 5526 | -1 | -4 | i | -2 | -1
Cc1ccc(-n2nnnc2SCc2nc3sc(C)c(C)c3c(=O)[nH]2)cc1 | 8852 | 0 | 68* | 0 | -4 | 1
COC(=O)CSc1nnc(CNC(=O)c2ccc(S(=O)(=O)N3CCCCC3)cc2)n1C | 24100* | 1 | -4 | 0 | -4 | -1
CC(=O)Nc1ccc(NC(=O)C2CCCN(c3ncccn3)C2)cc1 (centres undefined) | 4477 | 0 | 2 | 0 | 1 | -1
Cn1c(SCc2ccccn2)nnc1-c1ccccc1 | 4319 | -3 | 1 | i | -4 | 0
C=CCn1c(SCC(=O)N(CC)CC)nc(O)cc1=O | 23021* | -2 | 1 | 1 | -1 | u
COc1cc(C2C(C#N)=C(N)Oc3c2c(-c2ccccc2)nn3-c2ccccc2)cc(OC)c1OC (centres undefined) | 2507 | -2 | -8 | -4 | -6 | -1
CCN(CC)C(=O)C1CCCN(Cc2ccc(OC)c(C)c2)C1 (centres undefined) | 16141* | -2 | -6 | i | 2 | 2
N=NC(=O)c1ccccc1Nc1c(O)[nH]c2ccccc12 | 3785 | -9 | 12 | -1 | -10 | 0
CC(=O)c1c(C)nc(C)nc1NC(=O)Cc1ccccc1 | 4962 | 3 | -5 | -3 | -5 | -1
COc1cc(CN2CCc3c([nH]c4ccccc34)C2)cc(OC)c1 | 18016* | 2 | -5 | i | -91 | 11
CCOc1ccccc1NC(=O)CN(c1ccc(Cl)cc1)S(C)(=O)=O | 4061 | -3 | -4 | 1 | u | 0
CCN(CC)CCNC(=O)C(C)c1nn(CC)c(=O)c2ccccc12 (centres undefined) | 22461* | 0 | 7 | 2 | 1 | 1
CCNc1nc(Oc2ccc(C(=O)OCC)cc2)nc(SC)n1 | 5151 | 1 | -3 | 1 | 2 | 0
Cc1ccn2c(NCc3ccc4c(c3)OCO4)c(-c3ccc(O)cc3)nc2c1 | 17253* | -4 | 3 | -2 | -7 | -4
COc1ccc(CCC(=O)NC2CCC(C)CC2)cc1 (centres undefined) | 4326 | -2 | -2 | 0 | -4 | 0
CCCCN1C(=O)C(C2c3ccccc3C(=O)N2Cc2ccccc2)C(=O)NC1=S (centres undefined) | 21741* | -1 | 5 | i | 4 | 1
O=C(O)CSc1nnc(-c2ccc(S(=O)(=O)N3CCCC3)cc2)n1Cc1ccco1 | 11292 | 0 | -8 | 0 | -3 | 0
O=C(Cn1cccc1)Nc1ccc(OC(F)(F)F)cc1 | 21063* | 1 | 7 | 0 | 4 | 4
SMILES | Bead autofluor | Anthrax LF prot | MazEF act | BH1578 lux ind | BoNT-F LC inh | BoNT-A LC inh2
Nc1ncnc2c1ccn2[C@H]1CN(Cc2ccc(Cl)cc2)C[C@@H](CO)O1 | 3031 | 4 | x | i | 0 | 0
Brc1cccc(-c2nnc3sc(CN4CCC5(CC4)OCCO5)cn23)c1 | 24422* | -6 | -2 | 2 | -3 | -4
CCn1c2ccccc2nc2cc3c(cc21)c(Cl)c(=O)c1ccccc13 | 3457 | -12 | 10 | i | -10 | 0
CC(=O)c1cccc(N(CC(=O)N2CCCCC2)S(C)(=O)=O)c1 | 24555* | -2 | 7 | -1 | 0 | u
Oc1ccc(-c2nc3ccccn3c2NCc2ccc3c(c2)OCO3)cc1 | 2416 | -3 | 1 | -6 | -1 | 0
CC(C)(C)NC(=O)c1ccc2c(c1)N(CC(=O)N1CCCCC1)C(=O)C(C)(C)O2 | 6777 | -4 | 7 | i | -4 | -3
CCN(CCCNC(=O)Cn1ncc2c([nH]c3ccc(C)cc32)c1=O)c1ccccc1 | 5541 | 1 | -12 | i | 6 | 0
CC1(C)CC(=O)C2=C(C1)N(Cc1ccc(F)cc1)C(=O)C2(NC(=O)c1cccnc1)C(F)(F)F (centres undefined) | 20986* | -1 | 5 | -2 | 1 | u
N#CCCSc1ncnc2c1oc1ccccc12 | 18891* | -2 | 5 | i | -1 | 2
CSc1ncc(C(=O)Nc2cccnc2)c(C(F)(F)F)n1 | 5483 | -4 | -9 | 0 | -1 | -6
COc1ccc(Cn2c(=O)[nH]c3cc(C(=O)NCc4ccc5c(c4)OCO5)ccc3c2=O)cc1 | 4465 | 1 | 182* | 0 | -2 | -1
COc1ccc(C(=O)OCC(=O)N2c3ccccc3CC2C)cc1S(=O)(=O)N1CCOCC1 (centres undefined) | 3887 | 2 | -3 | 0 | 3 | 0
COc1ccc(Cc2nnc(NC(=O)c3ccc(OC)c(OC)c3)s2)cc1OC | 4416 | -1 | 8 | -3 | -8 | -1
CC1(C)Cc2nc3n[nH]c(N)c3cc2CO1 | 24639* | -2 | -12 | i | -4 | -3
COc1ccc2c(C)cc(SCC(=O)N3CCOCC3)nc2c1 | 6037 | 6 | -62 | -1 | 36* | 2
CC(C)(C)c1cn(-c2ccc(F)cc2)c(=S)[nH]1 | 19889* | 0 | -3 | 4 | 9 | u
O=C1CC(=C2c3ccccc3-c3ccccc32)C(=O)N1CCN1CCN(c2ccccc2)CC1 | 19425* | -3 | -5 | i | 0 | 2
Cc1c(C(=O)NCc2ccccc2F)oc2ccccc12 | 6288 | 5 | -4 | i | 3 | 0
CCOC(=O)C1CCCN(C(=S)Nc2ccc(C)cc2C)C1 (centres undefined) | 16244* | -1 | 2 | -6 | -2 | 0
Cc1cc(N2C(=O)C(O)=C(C(=O)c3cc4ccccc4o3)C2c2cccs2)no1 (centres undefined) | 6623 | 0 | 7 | i | -8 | -2
CC(C)Oc1ccc(C(=O)O)c(C(=O)O)c1 | 25281* | -1 | 0 | -1 | -5 | u
O=C(CSc1ncn[nH]1)Nc1c(F)cc(F)cc1Br | 23998* | -1 | -1 | -1 | -2 | u
Cc1ccc2c(C)c(C(=O)N3CCC(C(N)=O)(N4CCCCC4)CC3)oc2c1C | 4171 | -6 | 5 | -1 | -5 | 0
